Assay results from PubChem BioAssay (NCI).
The panel holds about 83,000 compounds, 20% with a hit somewhere; the sample as a whole holds those more often.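 How to read the values: 0–100, growth inhibition (40 = 60% inhibited); 0, no net growth; -100 to 0, cell death (-40 = 40% of starting cells died; -100 = all dead).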

Tests used:
Assay in all cases: NCI-60 one-dose screen, 48 h (100 = growth as untreated, 0 = no growth, -100 = all killed); active = growth percent below 10; inactive = the rest
SK-MEL-2 melanoma = conditions: 10 µM unless noted
SN12C renal = conditions: 10 µM unless noted
UO-31 renal = conditions: 10 µM unless noted
TK-10 renal = conditions: 10 µM unless noted
ACHN renal = conditions: 10 µM unless noted
CAKI-1 renal = conditions: 10 µM unless noted
A498 renal = conditions: 10 µM unless noted
CCRF-CEM leukemia = conditions: 10 µM unless noted
MOLT-4 leukemia = conditions: 10 µM unless noted
SR leukemia = conditions: 10 µM unless noted
RPMI-8226 leukemia = conditions: 10 µM unless noted
OVCAR-8 ovarian = conditions: 10 µM unless noted
OVCAR-5 ovarian = conditions: 10 µM unless noted
SK-OV-3 ovarian = conditions: 10 µM unless noted
IGROV1 ovarian = conditions: 10 µM unless noted
OVCAR-3 ovarian = conditions: 10 µM unless noted
HS 578T breast = conditions: 10 µM unless noted
NCI/ADR-RES ovarian = conditions: 10 µM unless noted
OVCAR-4 ovarian = conditions: 10 µM

Measured: growth

O=S(=O)(NCc1ccccc1)c1ncnc2nc[nH]c12
inactive: SK-MEL-2 melanoma 118% | SN12C renal 108% | UO-31 renal 93.8% | TK-10 renal 115% | ACHN renal 105% | CAKI-1 renal 104% | A498 renal 124% | CCRF-CEM leukemia 83.1% | MOLT-4 leukemia 93.3% | SR leukemia 105% | RPMI-8226 leukemia 99.2% | OVCAR-8 ovarian 87.2% | OVCAR-5 ovarian 106% | SK-OV-3 ovarian 108% | IGROV1 ovarian 119% | OVCAR-3 ovarian 111% | HS 578T breast 116% | NCI/ADR-RES ovarian 97.4%

CCCCCCCCCCCCCCCCCCNC(=S)N/N=C/c1ccc(OC)c(OC)c1
inactive: SK-MEL-2 melanoma 111% | SN12C renal 93.4% | UO-31 renal 77.1% | TK-10 renal 104% | ACHN renal 102% | CAKI-1 renal 93.9% | A498 renal 82.4% | CCRF-CEM leukemia 91.7% | MOLT-4 leukemia 100% | SR leukemia 81.2% | RPMI-8226 leukemia 89.7% | OVCAR-8 ovarian 101% | OVCAR-5 ovarian 93.8% | OVCAR-4 ovarian 98.5% | SK-OV-3 ovarian 98.5% | IGROV1 ovarian 94.2% | HS 578T breast 100% | NCI/ADR-RES ovarian 97.3%

C[C@@H]1C[C@H]2C(=O)O[C@@H](C)[C@H](NC(=O)[C@H](Cc3cc(F)cc(F)c3)NC(=O)Nc3ccc(Cl)cc3F)C(=O)N3C[C@H](O)C[C@H]3C(=O)N3CCN(C)C[C@H]3C(=O)N[C@@H](C)C(=O)N2C1
inactive: SK-MEL-2 melanoma 29.6% | SN12C renal 22.9% | UO-31 renal 83% | TK-10 renal 91.7% | ACHN renal 104% | CAKI-1 renal 72.7% | A498 renal 33.1% | CCRF-CEM leukemia 53.7% | MOLT-4 leukemia 41.7% | SR leukemia 40.3% | RPMI-8226 leukemia 20.4% | OVCAR-8 ovarian 39.1% | OVCAR-5 ovarian 41.9% | OVCAR-4 ovarian 16.4% | IGROV1 ovarian 51.3% | OVCAR-3 ovarian 20.4% | HS 578T breast 37.9% | NCI/ADR-RES ovarian 105%

COc1ccc(/C=C(/C(=O)c2ccc(Cl)cc2)C(=O)C(F)(F)F)cc1
inactive: SK-MEL-2 melanoma 86.4% | SN12C renal 98% | UO-31 renal 78.6% | TK-10 renal 75.3% | CAKI-1 renal 94.3% | A498 renal 82.4% | CCRF-CEM leukemia 89.7% | MOLT-4 leukemia 85.8% | SR leukemia 76.2% | RPMI-8226 leukemia 90.2% | OVCAR-8 ovarian 102% | OVCAR-5 ovarian 103% | OVCAR-4 ovarian 96.3% | SK-OV-3 ovarian 100% | IGROV1 ovarian 96% | OVCAR-3 ovarian 98.7% | HS 578T breast 96.2% | NCI/ADR-RES ovarian 95.8%

CCOC(=O)c1nn(C2CCCCO2)c2ccc(NC(=O)Cn3nnc4ccccc43)cc12 (configuration not stated)
inactive: SK-MEL-2 melanoma 113% | SN12C renal 97.6% | UO-31 renal 82.6% | TK-10 renal 117% | ACHN renal 98.6% | CAKI-1 renal 97.6% | A498 renal 85.8% | CCRF-CEM leukemia 117% | MOLT-4 leukemia 95.9% | SR leukemia 97.6% | OVCAR-8 ovarian 101% | OVCAR-5 ovarian 97.7% | OVCAR-4 ovarian 104% | IGROV1 ovarian 103% | OVCAR-3 ovarian 110% | HS 578T breast 99.4% | NCI/ADR-RES ovarian 104%

CC1(C(=O)O)CCC(N)(C(=O)O)C1(C)C (configuration not stated)
inactive: SK-MEL-2 melanoma 110% | SN12C renal 107% | UO-31 renal 86.5% | ACHN renal 116% | CAKI-1 renal 114% | A498 renal 87.7% | CCRF-CEM leukemia 89.7% | MOLT-4 leukemia 100% | SR leukemia 105% | RPMI-8226 leukemia 91.9% | OVCAR-8 ovarian 111% | OVCAR-5 ovarian 115% | OVCAR-4 ovarian 104% | SK-OV-3 ovarian 97% | IGROV1 ovarian 108% | OVCAR-3 ovarian 102% | HS 578T breast 127% | NCI/ADR-RES ovarian 118%

O=C(Nc1ccccc1)Nc1ccc(C(=O)/C=C/c2ccc(N3CCCC3)cc2)cc1
inactive: SK-MEL-2 melanoma 17.9% | SN12C renal 66.5% | UO-31 renal 67.7% | TK-10 renal 102% | ACHN renal 83.6% | CAKI-1 renal 61.7% | A498 renal 45.9% | CCRF-CEM leukemia 72.6% | MOLT-4 leukemia 67.5% | SR leukemia 98.9% | RPMI-8226 leukemia 78.3% | OVCAR-8 ovarian 81.7% | OVCAR-5 ovarian 83.2% | SK-OV-3 ovarian 66.1% | IGROV1 ovarian 92.1% | OVCAR-3 ovarian 43% | HS 578T breast 38.2% | NCI/ADR-RES ovarian 28.6%

N#CCCc1c[nH]c2ccccc12
inactive: SK-MEL-2 melanoma 88.4% | SN12C renal 101% | UO-31 renal 68% | TK-10 renal 104% | ACHN renal 97% | CAKI-1 renal 87.3% | A498 renal 103% | CCRF-CEM leukemia 81.6% | MOLT-4 leukemia 96.1% | SR leukemia 91.5% | RPMI-8226 leukemia 92.7% | OVCAR-8 ovarian 91.9% | OVCAR-5 ovarian 102% | OVCAR-4 ovarian 93% | SK-OV-3 ovarian 88.9% | IGROV1 ovarian 103% | OVCAR-3 ovarian 98.7% | HS 578T breast 94.3% | NCI/ADR-RES ovarian 99.3%

Cc1ccc(-n2nc3n(/c2=N\C(=O)NS(=O)(=O)c2ccc(C)cc2)CCN3C2=NCCN2)cc1
inactive: SK-MEL-2 melanoma 109% | SN12C renal 97% | UO-31 renal 84.1% | TK-10 renal 101% | ACHN renal 94.5% | CAKI-1 renal 90% | A498 renal 93.5% | CCRF-CEM leukemia 107% | MOLT-4 leukemia 112% | SR leukemia 135% | RPMI-8226 leukemia 106% | OVCAR-8 ovarian 103% | OVCAR-5 ovarian 95.4% | SK-OV-3 ovarian 99.1% | IGROV1 ovarian 104% | OVCAR-3 ovarian 109% | HS 578T breast 99.7% | NCI/ADR-RES ovarian 105%
